Compound activity as filed in PubChem BioAssay.
APE1 inh: APE1 (human) endonuclease inhibition. P27695. Potency, µM (series often up to 65.8 µM), for inactives: top-dose activity change, negative = inhibition, most hits filed as inhibitors. hit rate 0.35% among 350,000. AID 2517. recombinant APE1, TAMRA/BHQ-2 abasic DNA cleavage fluorescence;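 further: plate controls were vehicle for no effect and reference inhibitor for full effect; nearly all actives have a fitted effect of over 55% in size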
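Activity was derived from the fluorescence gain between first and third kinetic reads (60 s intervals, ex 525/em 598 nm) after 50 nM THF-abasic TAMRA/BHQ-2 duplex was added to 0.75 nM APE1 preincubated 15 min with compound.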
PGK inhibitor: inhibitors of T. brucei phosphoglycerate kinase; P07378; PGK/GAPDH coupled, Kinase-Glo luminescence, 60 min; Potency, µM (series often up to 57.5 µM), without a hit: top-dose activity change, negative = inhibition, usual class: inhibitors; hit rate 0.043% among 380,000; AID 602233; further: nearly all actives have a fitted effect of over 60% in size
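Luminescent ATP detection (Kinase-Glo Plus) follows a 60-minute room-temperature incubation, with wells lacking PGK as controls. Buffer: 100 mM TEA (pH 7.6), 5 mM MgCl2, 0.01% Tween-20. Coupling enzyme GAPDH (100 nM final) supplies unstable 1,3-BPG in-well.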
BLM inh-1: Bloom syndrome helicase (human) inhibition | P54132 | recombinant BLM DNA unwinding, fluorescence dequenching | Potency, µM (titrated, usually from 56.1 µM), for the others: top-dose activity change, negative = inhibition, actives largely listed as inhibitors | hit rate 0.2% among 350,000 | AID 2528;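 further: plate controls were vehicle for no effect and no enzyme for full effect; nearly all actives have a fitted effect of over 35% in size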
Target sequence (P54132 whole entry, looked up): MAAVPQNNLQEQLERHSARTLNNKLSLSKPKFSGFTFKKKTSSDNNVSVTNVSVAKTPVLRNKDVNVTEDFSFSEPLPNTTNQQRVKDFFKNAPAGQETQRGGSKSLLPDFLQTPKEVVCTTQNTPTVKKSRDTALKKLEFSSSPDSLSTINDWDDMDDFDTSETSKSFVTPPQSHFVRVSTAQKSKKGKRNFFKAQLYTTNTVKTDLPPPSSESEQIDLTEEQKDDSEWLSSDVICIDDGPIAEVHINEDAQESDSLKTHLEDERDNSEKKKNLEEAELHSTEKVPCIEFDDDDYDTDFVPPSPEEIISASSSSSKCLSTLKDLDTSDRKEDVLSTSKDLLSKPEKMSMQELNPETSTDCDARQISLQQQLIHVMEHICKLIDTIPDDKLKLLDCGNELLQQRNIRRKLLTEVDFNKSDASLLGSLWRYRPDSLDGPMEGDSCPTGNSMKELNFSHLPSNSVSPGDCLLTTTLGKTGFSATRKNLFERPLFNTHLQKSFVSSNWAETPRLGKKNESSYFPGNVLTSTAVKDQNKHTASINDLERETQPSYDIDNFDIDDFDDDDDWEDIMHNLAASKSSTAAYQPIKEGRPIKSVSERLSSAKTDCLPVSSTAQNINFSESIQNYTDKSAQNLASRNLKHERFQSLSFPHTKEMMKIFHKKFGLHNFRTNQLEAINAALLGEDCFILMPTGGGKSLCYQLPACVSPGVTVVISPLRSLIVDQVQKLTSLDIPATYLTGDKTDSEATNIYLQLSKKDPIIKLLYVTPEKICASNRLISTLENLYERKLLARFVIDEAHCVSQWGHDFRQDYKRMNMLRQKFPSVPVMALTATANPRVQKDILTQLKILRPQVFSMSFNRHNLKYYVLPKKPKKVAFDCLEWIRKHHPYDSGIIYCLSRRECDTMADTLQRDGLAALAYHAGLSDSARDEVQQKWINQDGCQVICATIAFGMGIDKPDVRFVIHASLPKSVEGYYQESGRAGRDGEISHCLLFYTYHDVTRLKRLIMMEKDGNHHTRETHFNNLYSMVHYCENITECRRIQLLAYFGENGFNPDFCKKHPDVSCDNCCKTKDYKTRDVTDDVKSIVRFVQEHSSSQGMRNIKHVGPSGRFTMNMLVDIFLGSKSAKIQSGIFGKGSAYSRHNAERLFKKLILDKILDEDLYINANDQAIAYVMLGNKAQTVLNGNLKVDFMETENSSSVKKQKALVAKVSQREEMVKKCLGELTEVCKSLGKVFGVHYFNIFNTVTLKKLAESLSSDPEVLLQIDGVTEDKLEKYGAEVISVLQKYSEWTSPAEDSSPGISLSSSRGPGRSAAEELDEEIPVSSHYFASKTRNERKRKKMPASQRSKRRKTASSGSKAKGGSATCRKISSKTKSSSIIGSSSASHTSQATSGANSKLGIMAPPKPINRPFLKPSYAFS
FEN1 inhibitor: inhibitors of human flap endonuclease 1. P39748. Recombinant FEN1 flap cleavage, fluorescence, 15 min. Potency, µM (titrated, usually from 114 µM), inactives show top-dose activity change, negative = inhibition, most hits filed as inhibitors. hit rate 0.35% among 390,000. AID 588795; further: nearly all actives have a fitted effect of over 65% in size
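Compounds are tested as a concentration series against 10 nM FEN1; after a 15 min room-temperature preincubation, 50 nM substrate starts cleavage, with plate reads at 0 and 15 min. Normalized responses are fitted by a Hill equation.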
RECQ1 inh-1: blocks DNA unwinding by human RECQ1 | P46063 | RECQ1 DNA unwinding, red fluorescence kinetic read | Potency, µM (series often up to 57.3 µM), for the others: at the highest dose activity, negative = inhibition, usual class: inhibitors | hit rate 0.54% among 240,000;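 further: plate controls were vehicle for no effect and no enzyme for full effect; nearly all actives have a fitted effect of over 30% in size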
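50 nM RECQ1T1 preincubated 15 min with compound in Tris pH 8.0 buffer with MgCl2, DTT, Tween-20 and 2.5 ug/ml poly(dI-dC); started with 200 nM TAMRA/BHQ-2 forked duplex and 2 mM ATP. Unwinding read as fluorescence (525/598 nm), two reads 2 h apart.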
BLM inh-2: BLM (human) helicase inhibition, confirmation; BLM DNA unwinding, fluorescence quenching, biochemical; hit rate 40% among 220; Potency, µM, inactives show max response, negative = inhibition, usual class: inhibitors; shares compounds with BLM inh-1; AID 2585;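 further: strand separation dequenches TAMRA so unwinding raises red fluorescence; series mostly up to about 69 µM; nearly all actives have a fitted effect of over 45% in size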
RECQ1 inh conf: confirmation of human RECQ1 helicase inhibitors. shares compounds with RECQ1 inh-1. RECQ1 helicase DNA unwinding, fluorescence. Potency, µM (highest dose often 229 µM), inactives show at the highest dose activity change, negative = inhibition, usual class: inhibitors. hit rate 28% among 610. AID 2708; further: nearly all actives have a fitted effect of over 45% in size
ADP FP counter: displaces ADP in a fluorescence polarization counter-screen for RECQ1 hits. ADP fluorescence polarization displacement counterscreen. shares compounds with RECQ1 inh-1. hit rate 27% among 530. AID 2711. Potency, µM (doses to about 228 µM), inactives show top-dose activity change, negative = inhibition, usual class: inhibitors; further: nearly all actives have a fitted effect of over 45% in size
RECQ1 inh-2: RECQ1 helicase inhibition confirmed, round 2. hit rate 15% among 1,100. recombinant RECQ1 DNA unwinding, red fluorescence. shares compounds with RECQ1 inh-1. Potency, µM (titrated, usually from 119 µM), for the others: at the top dose activity, negative = inhibition, usual class: inhibitors. AID 504841; further: nearly all actives have a fitted effect of over 50% in size
* hit, by the source's call; i = inactive; u = inconclusive; x = no result given; ! = a repeat was not active. Compounds with a hit are over-represented: about 0.74% of the library has one in this group of screens. The call rests on the fitted dose curve; in most records, active means well fitted curve in the direction sought with a large enough effect; inconclusive means small, poorly fitted or top-dose-only effect, or another doubt; inactive means no such curve, though single readings can be large; an effect the other way counts as inactive or inconclusive. Unless noted, on the % scale 0 is the no-effect control and ±100 the full control effect; potency means the concentration at half of the fitted maximal effect.

SMILES | APE1 inh | PGK inhibitor | BLM inh-1 | FEN1 inhibitor | RECQ1 inh-1 | RECQ1 inh conf | RECQ1 inh-2 | others
CCN(CC)C(=O)N[C@@H]1C=C2c3cccc4[nH]cc(c34)C[C@H]2N(C)C1 | x | x | -8% | x | u | -6% | x | ADP FP counter=22µM*
CC[C@@H](CO)NC(=O)[C@@H]1C=C2c3cccc4[nH]cc(c34)C[C@H]2N(C)C1 | u | 0% | -17% | -19% | 35µM* | 3% | x | ADP FP counter=112µM*
CCCC(=O)O[C@@H]1[C@@H](C)[C@@]2(O)[C@@H](C=C(CO)C[C@]3(O)C(=O)C(C)=C[C@@H]23)[C@@H]2C(C)(C)[C@]12OC(=O)CCC | 17% | x | 1% | x | -6% | x | x
CC1COC2=C1C(=O)C(=O)c1c2ccc2c1CCCC2(C)C (configuration not stated) | u | x | u | x | 13µM*! | 100µM* | x | ADP FP counter=28µM*
O=C1C(=O)c2cccc3cccc1c23 | 19% | 2% | -11% | 8% | -6% | x | x
C[C@]12CC[C@@H]3c4ccc(OC(=O)N(CCCl)CCCl)cc4CC[C@H]3[C@@H]1CC[C@@H]2O | x | x | 14µM* | x | x | u | x | BLM inh-2=30µM*
O=c1[nH]c(=S)n(CCC2=CCCCC2)c(O)c1C=NCCCn1ccnc1 | 16% | -10% | -8% | -7% | u | x | -19%
CCOC(=O)c1ccc(N=Cc2c(O)n(-c3ccccc3F)c(=S)[nH]c2=O)cc1 | 10% | -9% | 0% | u | 32µM* | x | -13%
CCCc1nc2ccccc2c(=O)n1-c1ccc(O)cc1 | -11% | 3% | 0% | 0% | i | x | x
O=C(O)c1ccc(-c2ccc3cc(C45CC6CC(CC(C6)C4)C5)c(O)cc3c2)cc1 | -10% | x | -1% | x | 20µM* | 100µM* | u | ADP FP counter=112µM*
CN1C[C@H](C(=O)N[C@]2(C)O[C@@]3(O)[C@@H]4CCCN4C(=O)[C@H](Cc4ccccc4)N3C2=O)C=C2c3cccc4[nH]cc(c34)C[C@H]21 | u | x | -12% | x | u | u | x | ADP FP counter=7.1µM*
COC(=O)C1=C(c2ccc(F)cc2OCc2ccccc2)C[C@@H]2CC[C@H]1N2C(=O)NCc1ccccc1Br | -1% | -1% | x | 0% | x | x | x
NC(=O)OCCCc1ccccc1 | x | -2% | 5% | -1% | x | x | x
CC(C)(C)c1ccc(C(=O)C2CCCN(Cc3ccon3)C2)cc1 (configuration not stated) | -2% | -4% | -8% | -10% | -10% | x | x
CCC(C=C[C@@H]1OC(=O)C=C[C@H]1C)=C[C@H](C)CC=CC(C)=C[C@@H](C)C(=O)[C@@H](C)[C@H](O)[C@@H](C)CC(C)=CC(=O)O | u | x | u | x | u | x | 1.3µM*
COC(=O)C1=C(c2ccc(S(C)(=O)=O)cc2)C[C@@H]2CC[C@H]1N2C(=O)NCCS(C)=O (some centres not stated) | x | -4% | x | 3% | x | x | x
Cc1cc(C)cc(N2C(=O)NC(=O)/C(=C/c3cccn3-c3ccc(Cl)cc3)C2=O)c1 | u | -6% | -6% | 0% | i | x | x
COC(=O)C1=C(c2ccc(F)cc2F)C[C@@H]2CC[C@H]1N2C(=O)NC(C)C | 46% | i | x | 0% | x | x | x
O=C1NC(=O)C(=Cc2ccc(Sc3ccccc3)o2)C(=O)N1 | 22% | -1% | -3% | u | -1% | x | x
COC[C@H]1OC(=O)c2coc3c2[C@@]1(C)C1=C(C3=O)[C@@H]2CCC(=O)[C@@]2(C)C[C@H]1OC(C)=O | -10% | -3% | x | 0% | 35µM* | x | 5%
O=C(O)c1ccccc1-c1nc2ccccc2n1-c1ccccc1 | 3% | -3% | 0% | -2% | 11µM* | 40µM* | 1.8µM*
O=C(O)Cn1cc(C=C2C(=O)NC(=O)NC2=O)c2ccccc21 | 21% | 4% | 1% | -3% | x | x | x
C[C@@H](Cc1cccc(C(F)(F)F)c1)NCCCc1ccccc1 | 3% | x | 1% | x | i | x | x
Cc1ccc(CNCCc2ccccc2F)cc1 | 17% | -4% | 8% | 0% | -3% | x | x
O=C1C(=O)c2ccccc2-c2ccccc21 | u | u | 20µM* | -17% | u | x | 10µM*
SMILES | APE1 inh | PGK inhibitor | BLM inh-1 | FEN1 inhibitor | RECQ1 inh-1 | RECQ1 inh conf | RECQ1 inh-2 | others
CCN1C[C@]2(COC)CC[C@H](O)[C@]34C1[C@](O)([C@@H](OC)[C@H]23)[C@@]1(O)C[C@H](OC)[C@H]2C[C@@H]4[C@@H]1[C@H]2OC | 33% | 0% | x | -14% | x | x | x
COc1cc2c(cc1OC)C(c1c(O)n(CCc3ccccc3)c(=S)[nH]c1=O)NCC2 (configuration not stated) | 0% | 0% | -6% | -14% | u | x | u
CCCCN1C(=O)NC(=O)C2(Cc3c(nc4ccccn4c3=O)N3CCc4ccccc4C32)C1=O (configuration not stated) | 2% | -10% | -3% | 14% | -3% | x | x
CN(C)/C=C1/C(=O)NC(=O)N(CCNc2ncc(C(F)(F)F)cc2Cl)C1=O | -5% | -5% | -5% | -12% | 1% | x | x
COc1ccc(NC2=NCC(C)S2)cc1 (configuration not stated) | -3% | -7% | -5% | -3% | -10% | x | x
N#C/C(=C\c1ccc(O)c(O)c1)C(=O)NCCCNC(=O)/C(C#N)=C/c1ccc(O)c(O)c1 | 0.63µM* | x | x | x | 0.45µM* | 0.51µM* | x | BLM inh-2=27µM*
COc1cccc(CNC(=O)CSc2ccc(-c3ccco3)nn2)c1 | u | 11% | -20% | -1% | u | x | -14%
O=C(O)CCn1cc(C=C2C(=O)NC(=O)NC2=O)c(-c2cc3ccccc3oc2=O)n1 | -8% | -6% | 3% | -10% | 21% | 15% | x | ADP FP counter=-3%
C=CCN1CCC2(C)c3cc(O)ccc3C[C@H]1[C@H]2C | -2% | x | 4% | x | -5% | x | x
O=C1C=CC(=O)C(Cl)=C1 | 28µM* | x | -16% | x | 20µM* | u | x | ADP FP counter=16µM*
